Only some compounds are listed: those with a hit (about 6.7% of all), similar ones and a draw of the others.
MCF10A rereplic – induces DNA re-replication in MCF 10a normal breast cells | 2.9% of 350,000 active | MCF 10A DNA re-replication, Hoechst nuclear intensity, 48 h | Potency, µM (titrated, usually from 46.1 µM), actives largely listed as activators; note: nearly all actives have a fitted effect of over 50% in size
KB-V1 MDR tox – kills drug-selected multidrug resistant KB-V1 cells. KB-V1 MDR cells viability, CellTiter-Glo, 72 h. Potency, µM (top dose mostly 46.1 µM), usual class: cytotoxic. 3.4% of 400,000 active. AID 1347076; note: nearly all actives have a fitted effect of over 60% in size
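qHTS viability screen in drug-selected KB-V1 MDR cells: 72 h compound treatment at 37 degrees C, ATP luminescence end point.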
KB-3-1 cytotox – kills parental KB-3-1 adenocarcinoma cells. 1.4% of 400,000 active. AID 1347075. KB-3-1 viability, CellTiter-Glo ATP luminescence, 72 h. Potency, µM (doses to about 46.1 µM), actives largely listed as cytotoxic; note: nearly all actives have a fitted effect of over 60% in size
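Multi-concentration cytotoxicity screen in KB-3-1 cells grown in DMEM lacking phenol red with 10% FBS. After 72 h at 37 °C with compound, ATP-dependent luminescence was recorded.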
SW480 rereplic – DNA re-replication induction in SW480 cells | SW480 DNA re-replication, Hoechst DNA content imaging, 48 h | Potency, µM (doses to about 46.1 µM), most hits filed as activators | 1.8% of 340,000 active; note: nearly all actives have a fitted effect of over 55% in size
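Cells (250 per well) received 23 nL compound or DMSO by pin tool and were kept 48 hr at 37 C, 5% CO2. Nuclei were then stained with Hoechst for 40 min and scanned for DNA content.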
PINK1 expr mod – modulators of PINK1 expression. PINK1 immunofluorescence, high-content cytometry, 24 h. Potency, µM (series often up to 76.6 µM), hits mostly activators. 0.2% of 410,000 active. AID 624263; active = well fitted activation curve with a large enough effect; inconclusive = small, poorly fitted or top-dose-only effect; cell line not stated here; note: nearly all actives have a fitted effect of over 65% in size
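Compound titrations (5 concentrations, 24 h) on a stable cell line; DMSO and CCCP controls. Endpoint: fixed-cell PINK1 immunofluorescence with mitochondrial, cell and nuclear markers, scanned by microplate cytometer.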
Large screens that a line does not name were inactive; ! = a repeat was not active. Unless noted, calls come from the whole dose curve; as a rule, active = well fitted curve in the direction sought with a large enough effect; inconclusive = small, poorly fitted or top-dose-only effect, or another doubt; inactive = no such curve, though single readings can be large; an effect the other way counts as inactive or inconclusive.

COc1ccc(CNC(=O)C2CCN(S(=O)(=O)N3CCCC3)CC2)c(OC)c1	none
O=C1CCc2cc(S(=O)(=O)Nc3ccc4ncccc4c3)ccc2N1	none (no result: MCF10A rereplic, SW480 rereplic, PINK1 expr mod)
CCN(CC)CCCNc1nc2ccccc2c2[nH]c3ccc(OC)cc3c12	KB-V1 MDR tox 16µM, KB-3-1 cytotox inconclusive, SW480 rereplic inconclusive
CC1CCN(S(=O)(=O)c2ccc3nc(-c4ccccn4)cc(C(=O)NCCN(C)Cc4ccccc4)c3c2)CC1	MCF10A rereplic 0.73µM, KB-3-1 cytotox inconclusive
CCOC(=O)CNC(=S)SC	none
COc1ccc(/C=N/NC(=O)c2ccn[nH]2)cc1COc1ccc([N+](=O)[O-])c(C)c1	SW480 rereplic inconclusive
CCOC(=O)C1=C(C)N=c2s/c(=C\c3ccc(OCC(=O)O)c(OC)c3)c(=O)n2C1c1ccc(OC)cc1 (stereo not drawn)	MCF10A rereplic 23.1µM
CCOc1ccc2nc(Cl)c(C3CC(c4ccccc4)=NN3C(=O)CCC(=O)O)cc2c1 (stereo not drawn)	none (no result: MCF10A rereplic, SW480 rereplic)
ClCCn1cnc2c(SCc3ccccc3)ncnc21	KB-V1 MDR tox 6.5µM, KB-3-1 cytotox 4.1µM, SW480 rereplic inconclusive
CC(=O)c1ccccc1NC(=O)C1CCCN(C(=O)c2ccc(Cl)cc2)C1 (stereo not drawn)	none
COc1ccc(-n2c(Cc3cccn3C)nnc2SCC(=O)NCCc2ccccc2)cc1	KB-V1 MDR tox 9.2µM
CC(=O)c1ccc(NC(=S)NC(C)c2ccc(Cl)cc2Cl)cc1 (stereo not drawn)	MCF10A rereplic inconclusive, KB-V1 MDR tox 18.4µM, PINK1 expr mod inconclusive
Cc1ccc(/C=C/C(=O)Nc2ccc3nc(N4CCC(C)CC4)cc(C)c3c2)cc1	none (no result: MCF10A rereplic, SW480 rereplic)
O=C1CCn2nc(-c3ccc(Cl)cc3)cc2N1	KB-V1 MDR tox inconclusive, KB-3-1 cytotox 1.8µM
CSC(=S)N/N=C/c1ccc(N(C)C)cc1	none
O=C(NCc1cccs1)c1nc2c(nnn2Cc2ccccc2Cl)c(=O)[nH]1	MCF10A rereplic inconclusive, KB-V1 MDR tox 8.2µM, KB-3-1 cytotox 5.8µM, SW480 rereplic inconclusive
CC(C)c1c(C(=O)N2CCCCC2c2cccnc2)cnn1-c1nccc(-c2cccs2)n1 (stereo not drawn)	none (no result: MCF10A rereplic, KB-V1 MDR tox, KB-3-1 cytotox, SW480 rereplic)
Cn1nccc1NS(=O)(=O)c1ccc(NC(=O)C(F)(F)F)cc1	SW480 rereplic 2.91µM
O=C(CCS(=O)(=O)c1cc2c3c(c1)CCN3C(=O)CC2)NCc1ccc(F)cc1	none (no result: MCF10A rereplic, SW480 rereplic)
COC(=O)c1cccc(NC(=O)CCCOc2ccccc2)c1	none
Brc1ccccc1C1CC(c2ccccc2)=Nc2ccccc2N1 (stereo not drawn)	MCF10A rereplic 23.1µM, SW480 rereplic inconclusive
Cc1cc(N2CCOCC2)ccc1/C=C1\NC(=O)N(Cc2ccccc2F)C1=O	MCF10A rereplic 5.17µM, KB-V1 MDR tox inconclusive
C/C(=N\NC(=S)NCc1ccccc1)c1ccc(C(C)(C)C)cc1	MCF10A rereplic inconclusive, KB-V1 MDR tox 18.4µM
Cc1nc2ccc(NC(=S)N3CCOCC3)cc2nc1C	none
CCN(CC)C(=O)c1ccc(Nc2nnc(C)c3ccccc23)cc1	KB-V1 MDR tox 12µM
COc1cc(CO)c(OC)c([N+](=O)[O-])c1	MCF10A rereplic inconclusive
COc1ccc([N+](=O)[O-])cc1N(CC(O)CN(CC(C)C)CC(C)C)S(=O)(=O)c1ccccc1 (stereo not drawn)	KB-V1 MDR tox inconclusive
COc1cccc(NC(=O)CN(C)C(=O)C23CC4CC(CC(Cl)(C4)C2)C3)c1	none
COc1ccccc1OCCOCCOc1ccc(C)cc1[N+](=O)[O-]	KB-V1 MDR tox 13µM
CCc1ccc2nc(N(CCCN(C)C)C(=O)c3ccc(S(=O)(=O)N(C)C4CCCCC4)cc3)sc2c1	MCF10A rereplic 18µM, KB-3-1 cytotox inconclusive, SW480 rereplic inconclusive
O=[N+]([O-])c1ccc(/C=C2\CCC(C3=CCCC3)=C2N2CCOCC2)cc1	MCF10A rereplic 23.1µM, KB-V1 MDR tox inconclusive, SW480 rereplic inconclusive
O=C1C=C(N2CCOCC2)c2ccccc2C1=O	MCF10A rereplic inconclusive, KB-V1 MDR tox inconclusive, KB-3-1 cytotox inconclusive, SW480 rereplic 2.91µM
CCOC(=O)c1c(NC(=O)C(=O)N/N=C/c2ccccc2O)sc2c1CCCCC2	KB-V1 MDR tox 3.66µM, KB-3-1 cytotox inconclusive, SW480 rereplic inconclusive
COc1ccc(CC(=O)NO)cc1OC	none (no result: MCF10A rereplic, KB-V1 MDR tox, KB-3-1 cytotox, SW480 rereplic)
O=C(CSc1nnc2ccccn12)NNC(=O)c1ccccc1F	KB-V1 MDR tox inconclusive
CC(C)=CCC/C(C)=C/C=C/C(C)=C/C=C/C(C)=C/C=C/C=C(C)/C=C/C=C(C)/C=C/C=C(\C)CCC=C(C)C	MCF10A rereplic inconclusive, SW480 rereplic 19µM (no result: KB-V1 MDR tox, KB-3-1 cytotox, PINK1 expr mod)
C[C@H](CO)N1C[C@H](C)[C@@H](CN(C)Cc2ccccc2)Oc2ccc(NC(=O)CCCCCC(=O)Nc3ccccc3N)cc2C1=O	KB-V1 MDR tox inconclusive, KB-3-1 cytotox inconclusive
CCOC(=O)C1=C(C)Nc2sc(C(=O)c3ccc(C)cc3)c(N)c2C1c1ccc(C(=O)OC)cc1 (stereo not drawn)	MCF10A rereplic 3.66µM, SW480 rereplic 18.4µM
COC(=O)CN1C(=O)CSc2ccc(S(=O)(=O)Nc3ccc(F)c(Cl)c3)cc21	none (no result: MCF10A rereplic, KB-V1 MDR tox, KB-3-1 cytotox, SW480 rereplic)
CCOc1cc(/C=N/NC(=O)C(=O)N/N=C/c2ccc(O)c(OCC)c2)ccc1O	MCF10A rereplic inconclusive
Cc1ccc(Nc2cc(C)c3ccc(O)cc3n2)cc1C	MCF10A rereplic 23.1µM, KB-3-1 cytotox inconclusive, SW480 rereplic inconclusive
CCOC(=O)c1sc2nccc(N(C)C)c2c1N=CNOCc1c(F)cccc1Cl	MCF10A rereplic 14.6µM, KB-V1 MDR tox inconclusive, SW480 rereplic inconclusive
COc1ccc(-c2nn(-c3ccccc3)cc2/C=N/NC(N)=S)cc1OC	MCF10A rereplic 1.6µM, KB-V1 MDR tox inconclusive, SW480 rereplic 2.1µM
COc1ccc(CN(CC2CCCO2)C(=O)CN2C(=O)COc3ccccc32)cc1OC (stereo not drawn)	none
